Assay outcomes from PubChem BioAssay.
Pf growth 48h: P. falciparum growth inhibition at 48 hours (one generation); hit rate 5.9% among 310,000; P. falciparum luciferase growth in erythrocytes, 48 h; Potency, µM (doses to about 28.7 µM), for the others: at the highest dose activity change, negative = inhibition, most hits filed as inhibitors; note: % is set by controls: 0 for no effect and ±100 for the full control effect
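In quantitative HTS format, infected erythrocytes bearing luciferase-reporter parasites were treated for a single generation at 37 C. Luminescence after adding detection reagent served as the growth measure.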
HCV inh: inhibitors of hepatitis C virus infection; Huh7.5.1 HCVcc-Cre infection, luciferase reporter, 44 h; Potency, µM (highest dose often 41.8 µM), for inactives: at the highest dose activity change, negative = inhibition, most hits filed as inhibitors; hit rate 3.4% among 340,000; note: % is set by controls: 0 for no effect and ±100 for the full control effect
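Antiviral activity was scored by luciferase reporter output from cells infected with HCVcc-Cre (~0.5 moi) in presence of compound, 44 h infection period, cells seeded 1,000/well 4 h prior.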
SARS PLP yeast: inhibitors of SARS-CoV papain-like protease in yeast; Potency, µM (series often up to 32.9 µM), for inactives: at the top dose activity, positive = growth rescue, hits mostly activators; hit rate 0.19% among 330,000; S. cerevisiae expressing SARS-CoV PLpro, growth rescue; AID 485353; calls by dose curve; note: 0% is about no effect; nearly all actives have a fitted effect of over 55% in size
NS1 function inh: blocks influenza NS1 protein function; hit rate 0.4% among 270,000; Potency, µM (top dose mostly 46.1 µM), without a hit: at the highest dose activity, positive = more growth; calls by dose curve; note: actives are rising curves; nearly all actives have a fitted effect of over 50% in size
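OD600 was taken as the measure of yeast growth restored by compound in an NS1-expressing S. cerevisiae strain. Cells had been washed out of glucose medium and diluted 1:100 into galactose -URA medium, pH 6.0.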
Pf growth 96h: P. falciparum growth inhibition at 96 hours | P. falciparum luciferase reporter growth, 96 h | Potency, µM (series often up to 28.7 µM), for the others: top-dose activity change, negative = inhibition, most hits filed as inhibitors | hit rate 6.9% among 320,000 | AID 504834; note: % is set by controls: 0 for no effect and ±100 for the full control effect
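Delayed-death screen, second-generation endpoint: infected erythrocytes, 2% hematocrit, 0.05% parasitemia final; 96 hours at 37 C, 5% CO2; luciferase detection reagent; luminescence decrease equals reduced growth.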
AMA1 RON2 block: inhibitors of Plasmodium falciparum AMA1-RON2 interaction. AlphaScreen AMA1-biotinylated RON2 peptide binding. Potency, µM (doses to about 58.2 µM), for the others: top-dose activity change, negative = inhibition, most hits filed as inhibitors. hit rate 0.2% among 360,000. AID 720542;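 note: 0% = vehicle wells and -100% = peptide control; nearly all actives have a fitted effect of over 45% in size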
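AMA1 (3D7) with his tag at 25 nM final met compounds first, then biotinylated RON2 peptide at 25 nM; detection used donor plus acceptor beads, 10 µg/mL apiece, read by AlphaScreen after 30 min at room temperature.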
* = called active by the depositor; ? = inconclusive; . = no result given; [ ] = another dose, or the depositor's remark. Rows were chosen to be rich in hits. Some 12% of all compounds tested hit in one or more screens of this group. Unless noted, calls come from the whole dose curve; as a rule, active = well fitted curve in the direction sought with a large enough effect; inconclusive = small, poorly fitted or top-dose-only effect, or another doubt; inactive = no such curve, though single readings can be large; an effect the other way counts as inactive or inconclusive. Potency is the fitted concentration of half-maximal effect.

SMILES	Pf growth 48h	HCV inh	SARS PLP yeast	NS1 function inh	Pf growth 96h	AMA1 RON2 block
Cc1ccc(CNS(=O)(=O)c2ccc(-n3cccn3)cc2)cc1	.	.	.	.	.	-2%
Cc1cccc(NC(=O)CCC(=O)Nc2nnc(C(F)(F)F)s2)c1	4%	10%	0%	3%	20%	-11%
Cc1c(-c2cccc(Cl)c2)nc2ccccc2c1C(=O)NC1CC1	-24%	-9%	0%	1%	10µM*	9%
Cc1cccn2c(CN(C)CCC3CCCCO3)c(C(=O)N3CCCCC3)nc12 (centres undefined)	-2%	-4%	9%	-1%	13µM*	19%
CN(CCc1ccccn1)C(=O)CC1C(=O)NCCN1Cc1ccc(-c2ccccc2)cc1 (centres undefined)	?	26%	-3%	-2%	12µM*	8%
Cc1ccc(S(=O)(=O)Nc2c(C)[nH]c(=O)[nH]c2=O)cc1C	-1%	-1%	1%	5%	2.6µM*	-2%
CCOc1ccc(N(CC(=O)NCc2ccc(Cl)cc2)S(=O)(=O)c2c(C)noc2C)cc1	-26%	11%	-3%	-2%	-3%	3%
O=C(NCc1ccccc1CN1CCCC1)c1ccc(Cl)c(S(=O)(=O)N2CCCC2)c1	13µM*	13µM*	-1%	.	12µM*	-23%
Cc1c(NS(=O)(=O)c2ccc3c(c2)OCCO3)cccc1-c1nc2cccnc2s1	-14%	13µM*	-25%	15%	?	-7%
Cc1c(C(=O)N2CCNCC2)oc2ccccc12	3%	6%	-1%	-4%	-10%	-2%
COc1ccc(C(=O)N/N=C/c2ccc(OC)c(CN3CCN(c4ccc(F)cc4)CC3)c2)cc1	17%	?	3%	28%	16%	-1%
CC(=O)N1c2cc3ccccc3cc2N(C(C)=O)c2cc3ccccc3cc21	.	8%	.	.	.	10%
CN(Cc1ncc[nH]1)Cc1cn(-c2ccccc2)nc1-c1ccc2c(c1)OCO2	?	-12%	1%	1%	-17%	21%
CCNC(=S)N1CCC(n2cnc3ccccc32)CC1	-2%	2%	1%	4%	-22%	-5%
COc1ccc(/C(C)=N/NC(=S)NCCc2ccccc2)c(O)c1	0.41µM*	?	-4%	-59%	?	19%
COCCOC(=O)c1c(C)n(C)c2ccc(OC(=O)c3c(OC)cccc3OC)cc12	1.9µM*	?	1%	-2%	?	-4%
CCCCCCCCOC(=O)c1nc(Cl)c(Cl)c(N)c1Cl	?	-4%	-46%	-8%	?	33%
CC(NC(=O)CN1C(=O)NC2(CCCCC2)C1=O)c1ccc(S(N)(=O)=O)cc1 (centres undefined)	.	-5%	.	.	.	-21%
CC1CCN(CC(=O)Nc2ccccc2-c2ccccc2)CC1	?	35µM*	2%	0%	?	3%
Cc1cccc2cc(C#N)c(NCCNS(=O)(=O)c3ccccc3)nc12	5%	8%	-1%	-7%	?	14%
CCOc1ncccc1C(=O)N1CCN(C(c2ccccc2)c2ccccc2)CC1	?	11µM*	16%	.	?	0%
CN(C)C(=O)c1ccc(NC(=O)c2cccc(S(=O)(=O)N3CCCCCC3)c2)cc1	?	?	-12%	.	5.2µM*	-3%
Cc1ccc(-n2c(SCC(=O)NCC3CCCO3)nnc2-c2ccoc2C)cc1 (centres undefined)	.	3%	3%	-7%	.	22%
CCOc1[nH]n(-c2ccccc2)c(=O)c1C=Nc1ccccc1	-1%	-10%	-3%	.	3.7µM*	17%
CCOC(=O)c1ccccc1NC(=S)N1CC(C)CC(C)C1 (centres undefined)	2.9µM*	-22%	-58%	-17%	?	-6%[2.32 µM]
SMILES	Pf growth 48h	HCV inh	SARS PLP yeast	NS1 function inh	Pf growth 96h	AMA1 RON2 block
Cn1c(N)c(C(=O)CSc2nn(-c3ccc(F)cc3)c(=S)s2)c(=O)n(C)c1=O	?	7.1µM*	0%	.	?	3%
COc1ccc(CN2CCN(C(=O)CC(C)C)CC2)c2ccccc12	-25%	-9%	-4%	-20%	.	-12%
CC(=O)c1ccc(NC(=O)c2ccc3nc(-c4ccco4)c(-c4ccco4)nc3c2)cc1	12µM*	?	-1%	5%	.	11%
COc1ccc(CCNCC(O)COc2cccc(Br)c2)cc1OC (centres undefined)	?	10%	-1%	-8%	9.3µM*	-24%
Cc1ccc(NC(=O)CC2NCCNC2=O)cc1 (centres undefined)	23%	11%	0%	-1%	27%	36%
CC(C)COc1ccc(C(=O)NCc2ccco2)cc1	12µM*	?	-2%	-45%	.	5%
Cc1ccc(NC(=O)Cn2nnc3ccccc32)cc1	96%	5%	0%	1%	-24%	-7%
COc1ccccc1N1CCN(C(=O)c2ccc(Cl)c(S(=O)(=O)NCc3ccco3)c2)CC1	?	8.9µM*	-8%	-1%	.	14%
CCCN(CCC)C(=O)C1CCN(c2cc(C)nc3c(-c4ccc(OC)c(OC)c4)c(C)nn23)CC1	?	?	-18%	?	?	-9%
O=C(NCCc1nnc2ccc(NCCCN3CCOCC3)nn12)c1ccccc1	6%	21%	-2%	-8%	7%	-16%
CCOC(=O)N1CCC(Nc2c(N3CCN(c4cc(Cl)ccc4C)CC3)c(=O)c2=O)CC1	.	10µM*	6%	-48%	4.7µM*	0%
CCOc1cc(C)nc(NCc2ccccc2)n1	.	-2%	-5%	-11%	?	-4%
CCN1CC2=C(OC(N)=C(C#N)C2c2cccs2)/C(=C/c2cccs2)C1 (centres undefined)	12µM*	22µM*	0%	4%	54%	-16%
Nc1nc(-c2ccc(Cl)cc2)nn1C(=O)c1cccs1	19%	8%	-2%	.	13µM*	-16%
COc1cccc(-c2csc(N3CCN(C(=S)Nc4cccc(Cl)c4)CC3)n2)c1	?	?	-6%	5%	-12%	8%
